# RORgamma inh: blocks mouse ROR gamma transcriptional activity; P51450; Drosophila S2 Gal4-RORgamma UAS-luciferase reporter, 20 h; Potency, µM (series often up to 53.6 µM), usual class: inhibitors; 310,000 tested, 5.4% active; note: nearly all actives have a fitted effect of over 60% in size
#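 Compounds are pin-transferred onto Drosophila Schneider cells expressing a copper-inducible Gal4–ROR gamma transactivation domain fusion. After 1 hr, copper sulfate is added to 700 uM final; luciferase is read 20 hr later.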
# uPA generation: blocks generation of uPA at the cell surface | cell surface uPA generation assay, qHTS | Potency, µM (highest dose often 38.3 µM), hits mostly inhibitors | 330,000 tested, 0.31% active; active = well fitted inhibition curve with a large enough effect; inconclusive = small, poorly fitted or top-dose-only effect; inactive = no such curve, though single readings can be large or run the other way; tested in mouse RAW 264.7 cells; note: nearly all actives have a fitted effect of over 55% in size
# Gal4-VP16 FLuc: inhibits Gal4-VP16 luciferase reporter, ROR gamma counter-screen; 310,000 tested, 3.5% active; Drosophila S2 Gal4-VP16 UAS-luciferase, luminescence, 20 h; Potency, µM (highest dose often 53.6 µM), hits mostly inhibitors;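 note: Gal4-VP16 expression switched on by copper sulfate through the metallothionein promoter; nearly all actives have a fitted effect of over 50% in size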
# TRPV1 ag: human TRPV1 agonism | 320,000 tested, 0.19% active | Q8NER1 | AID 540275 | TRPV1-expressing cells, Fluo-8 calcium influx, agonist mode | activation, % at 8.33 µM; in the data active = activation above about 80%; inconclusive = between about 30% and that limit
# Target sequence (Q8NER1 whole entry, looked up): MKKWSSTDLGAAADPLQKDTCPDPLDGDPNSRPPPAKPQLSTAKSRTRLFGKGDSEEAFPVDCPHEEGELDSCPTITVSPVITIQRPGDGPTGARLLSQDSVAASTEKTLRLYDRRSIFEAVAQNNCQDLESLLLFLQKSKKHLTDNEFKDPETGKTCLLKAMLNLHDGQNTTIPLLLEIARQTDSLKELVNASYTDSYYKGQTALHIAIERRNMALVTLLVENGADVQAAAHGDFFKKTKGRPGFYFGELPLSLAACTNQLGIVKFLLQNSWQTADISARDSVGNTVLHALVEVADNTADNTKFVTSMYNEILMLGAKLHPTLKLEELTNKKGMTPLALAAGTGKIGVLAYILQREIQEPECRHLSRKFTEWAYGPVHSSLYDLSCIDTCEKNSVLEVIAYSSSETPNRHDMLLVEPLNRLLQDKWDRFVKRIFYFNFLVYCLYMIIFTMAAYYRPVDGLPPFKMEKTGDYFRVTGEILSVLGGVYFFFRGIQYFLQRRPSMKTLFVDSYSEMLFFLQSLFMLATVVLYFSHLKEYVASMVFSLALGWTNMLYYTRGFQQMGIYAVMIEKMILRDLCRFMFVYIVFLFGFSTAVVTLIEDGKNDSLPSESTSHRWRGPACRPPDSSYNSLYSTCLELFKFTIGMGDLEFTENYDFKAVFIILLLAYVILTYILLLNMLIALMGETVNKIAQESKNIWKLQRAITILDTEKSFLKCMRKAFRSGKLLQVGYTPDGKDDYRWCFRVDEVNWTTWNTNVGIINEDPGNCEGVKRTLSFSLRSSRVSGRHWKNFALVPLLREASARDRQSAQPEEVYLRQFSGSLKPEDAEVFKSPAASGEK
#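 Fluo-8 calcium influx in TRPV1-expressing cells, kinetic read (ex 480/em 520 nm). Compound added and read 3 min for agonist activity, followed by capsaicin at EC20 final and 2 min further read for enhancement.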
# TRPV1 PAM: enhances activation of the human vanilloid receptor TRPV1 | 320,000 tested, 0.02% active | TRPV1-expressing cells, Fluo-8 calcium influx, capsaicin EC20 potentiation | potentiation, % at 8.33 µM | AID 540277 | Q8NER1; in the data active = potentiation above about 80%; inconclusive = between about 30% and that limit
#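 TRPV1-expressing cells were cultured overnight at 35.5C and loaded with Fluo-8 calcium dye for 40 to 90 min at room temperature. After a 10 s baseline, compound was added and calcium influx was read kinetically for 3 min (ex 480/em 520 nm).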
# Numbers stand for hits; . = inactive; ? = inconclusive; / = not tested or not shown; [ ] = another dose, or the depositor's remark. Hits are enriched below; roughly 5.8% of the tested compounds scored in any of these assays. Unless noted, calls come from the whole dose curve; as a rule, active = well fitted curve in the direction sought with a large enough effect; inconclusive = small, poorly fitted or top-dose-only effect, or another doubt; inactive = no such curve, though single readings can be large; an effect the other way counts as inactive or inconclusive.
SMILES,RORgamma inh,uPA generation,Gal4-VP16 FLuc,TRPV1 ag,TRPV1 PAM
CCc1cccc(Nc2c3c(nc4ncnn24)CCC3)c1,10µM,.,16µM,.,.
Cc1ccsc1/C=N/n1c(-c2cc(-c3ccccc3)n[nH]2)n[nH]c1=S,2.8µM,.,?,/,/
CC1=NN(C(=O)c2cccnc2)C(O)(C(F)(F)F)C1 (stereo unspecified),7.9µM,.,13µM,.,.
Cc1ccc2nc(-c3ccc(NC(=O)COC(=O)c4ccc([N+](=O)[O-])o4)cc3)sc2c1,0.1µM,.,5.01µM,.,.
NNc1nc2cccnc2n(CCNc2ncc(C(F)(F)F)cc2Cl)c1=O,10µM,.,.,.,.
CCC(=O)N1CCN(c2ccc(NC(=S)NC(=O)COc3ccccc3)cc2)CC1,?,.,13µM,.,.
CC1(C)OC(C(O)(c2cc(F)c(F)c(F)c2)c2cc(F)c(F)c(F)c2)C(C(O)(c2cc(F)c(F)c(F)c2)c2cc(F)c(F)c(F)c2)O1 (stereo unspecified),.[10 µM],/,.[10 µM],/,/
O=C(O)c1ccc2nc(-c3cc4cccc(O)c4oc3=O)[nH]c2c1,/,/,/,.,.
CCOC(=O)c1cnc(-n2nc(C)cc2C)nc1Nc1cccc(C(=O)O)c1,.[10 µM],.,.,.,.
NC(N)=NCCC[C@H](N)C(=O)N1CCC[C@H]1C(=O)N1CCC[C@H]1C(=O)NCC(=O)N[C@@H](Cc1ccccc1)C(=O)N[C@@H](CO)C(=O)N1CCC[C@H]1C(=O)N[C@@H](Cc1ccccc1)C(=O)O,.,/,.,/,/
NC(=S)NNC(=O)Nc1cccc(Cl)c1,.,.,.,.,.
COc1ccc(N/N=C(/N=Nc2nc(C)cc(=O)[nH]2)c2ccccc2)cc1,?,.,5µM,.,.
CN(c1ccccc1)S(=O)(=O)c1cccc(NC(=O)Cn2cnc3ccccc3c2=O)c1,?,.,.,.,81.8
CCS(=O)(=O)c1cc([N+](=O)[O-])c(Sc2ccccc2NC(C)=O)s1,?,.,?,.,.
CC1C/C(=C/c2ccccn2)C(=O)/C(=C/c2ccccn2)C1 (stereo unspecified),2.8µM,.,1.4µM,.,.
Cc1cccc(/C=N/NC(=O)C(C)Nc2cccc3ccccc23)n1 (stereo unspecified),?,.,?,.,.
O=C(NC(=S)Nc1ccc(N2CCCC2)cc1)c1ccc(F)cc1,2.5µM,.,5.6µM,.,.
O=C(Nc1ccc(N2CCOCC2)c(Cl)c1)c1ccccc1F,.,.,?,.,.
O=C(NN=Cc1cc(Cl)ccc1[N+](=O)[O-])c1cccc2ccccc12,/,.,/,/,/
CC(C)(C)N(Cc1ccccc1)C(=O)COC(=O)CNC(=O)c1ccco1,/,.,/,.,.
O=C(N=Nc1c(O)[nH]c2ccccc12)c1ccc(CN2CCOCC2)cc1,.,.,.,.,.
CCOC(=O)C(NC(=O)c1cccnc1)(Nc1cccc(C)n1)C(F)(F)F (stereo unspecified),.,.,.,.,.
O=C(Nc1ccccn1)c1onc2c1CCCC2,6.3µM,.,8.9µM,.,.
O=C(c1ccncc1)N(Cc1ccccc1)Cc1nc2ccccc2c(=O)[nH]1,?,.,.,.,.
O=c1c2ccc(Cl)cc2nc(-c2ccc([N+](=O)[O-])cc2)n1O,8.9µM,.,18µM,?,.
SMILES,RORgamma inh,uPA generation,Gal4-VP16 FLuc,TRPV1 ag,TRPV1 PAM
Cc1nc(-c2ccc(C(=O)NCCO)cc2)cs1,.,.,.[10 µM],.,.
Cc1ccc(N2CCN(C(=S)Nc3ccccc3)CC2)cc1,6.3µM,.,?,.,.
CCN(C(=O)CN1CCN(C)CC1)c1c(N)n(Cc2ccccc2)c(=O)[nH]c1=O,/,.,/,.,.
CCOC(=O)CC(=O)CSc1n[nH]c(=O)[nH]c1=O,.,.,.,.,.
CC(NC(=O)C12CC3CC(CC(O)(C3)C1)C2)c1ccccc1 (stereo unspecified),.,.,.,.,.
O=C(NC(NNc1ccc([N+](=O)[O-])cc1)(C(F)(F)F)C(F)(F)F)c1ccc(Cl)cc1,16µM,.,?,.,?
CCOc1ccc(-n2c(N)c(C(=O)NCc3ccco3)c3nc4ccccc4nc32)cc1,?,.,.,.,.
COc1ccccc1C(=O)OCC(=O)NC12CC3CC(CC(C3)C1)C2,/,.,/,.,.
Cc1ccc(/C=N/NC(=O)CN2CCN(S(=O)(=O)c3ccc(Br)cc3)CC2)s1,?,.,?,.,.
COc1ccc(OCCn2c(NC(=O)c3ccco3)nc3ccccc32)cc1,2.2µM,.,2.8µM,.,.
CC(C)C1=NN(C(=O)c2cccnc2)C(O)(C(F)(F)F)C1 (stereo unspecified),.,.,?,/,/
COc1cc(NS(C)(=O)=O)ccc1Nc1c2ccccc2nc2ccccc12,20µM,.,.,.,.
Cc1cc(C)c2oc(-c3ccc(C)c(NC(=S)NC(=O)/C=C/c4ccco4)c3)nc2c1,0.25µM,.,1.4µM,.,.
Cc1ccc(NC(=S)NCc2ccc(Cl)cc2)c(C)c1,4.5µM,.,4.5µM,?,.
CC(C)Nc1nc(Oc2ccc(Cl)cc2Cl)cc(C(F)(F)F)n1,25µM,.,?,.,.
O=C(O)c1cc(N/N=C/c2ccc3c(c2)OCCO3)ccc1Cl,?,.,11.2µM,.,.
O=C(Nc1nnc(Cc2ccc(Cl)cc2)s1)c1ccco1,.,.,.,.,.
Cc1ccccc1OCCCCCn1ccnc1,11µM,.,.,.,.
Cc1ccc([N+](=O)[O-])cc1NC(=S)NC(=O)CC(C)(C)C,6.31µM,.,22.4µM,.,.
Cc1ccc(-c2nn(C(C)(C)C)c3ncnc(NS(=O)(=O)c4ccc([N+](=O)[O-])cc4)c23)cc1,13µM,.,.,.,.
c1ccc(Nc2nc(-c3cccnc3)nc3ccccc23)cc1,.,/,.,/,/
CCOC(=O)c1cnc(-n2nc(C)cc2C)nc1NNc1nc(C)cc(C)n1,4µM,.,?,.,.
Oc1ccc2ccccc2c1C=Nc1ccccc1Br,13µM,.,.,.,.
Cc1ccc(N(CC(=O)Nc2ccccc2-c2ccccc2)S(=O)(=O)c2ccccc2)c(C)c1,.,.,?,.,.
NC(=S)n1[nH]c(-c2ccc([N+](=O)[O-])cc2)c(N=Nc2ccccc2[N+](=O)[O-])c1=O,?,.,.,.,.
SMILES,RORgamma inh,uPA generation,Gal4-VP16 FLuc,TRPV1 ag,TRPV1 PAM
COc1cc2c(cc1OC)C(c1c[nH]c3ccccc13)NCC2 (stereo unspecified),.,/,.,/,/
CCc1nnc(NC(=O)c2nc(S(=O)(=O)Cc3cccc(C)c3)ncc2Cl)s1,13µM,.,7.9µM,.,.
O=C(NNC(=S)Nc1ccccc1Cl)c1ccccc1,13µM,.,.,.,.
COCCn1c(=S)[nH]c2cc(C(=O)N3CCN(c4ccccc4OC)CC3)ccc2c1=O,14µM,/,?,.,.
NC(=O)c1ccccc1N/C=C/C(=O)c1cccs1,?,.,.,.,?
CCCCNC(=S)NC1CCCC1,10µM,.,18µM,.,.
Nc1cccc2nc3ccccc3cc12,14.1µM,?,?,.,.
N#C/C(=C(/O)COC(=O)CCc1ccc(S(=O)(=O)N2CCOCC2)cc1)c1nc2ccccc2[nH]1,8.91µM,.,20µM,.,.
CCn1cnc2cc(NCc3ccc(Br)cc3)ccc21,.,.,.,.,.
CCCCN(CCCC)C(=O)CSc1nnc2n(C)c(=O)c3c4c(sc3n12)CCCC4,?,.,4.47µM,.,.

# Assay outcomes: PubChem, National Center for Advancing Translational Sciences (NCATS)
